Reference: PubChem BioAssay
For part of these data: Entries with a potency or affinity are not part of this list. Activity calls are given as the source filed them.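 How the source made its calls, unless noted: active means calcium signal ratio cut to more than 3 SD under the fully stimulated control mean yet still positive, in both repeats and the primary screen; inactive means the rest.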

Columns and labels:
[1] = tested on: TRPC4 beta (transient receptor potential cation channel C4), mouse; test: activators of mouse TRPC4 channel, confirmation, cell-based, Fluo4 calcium, HEK293 TRPC4beta/mu-opioid, duplicates, 10 µM (AID 2426;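 active means fluorescence ratio normalized to control raised more than 50% in primary screen plus both repeat runs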;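 on activation: percent rise of integrated ratio over buffer wells lacking compound which define 0%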); conditions: Fluo4 calcium fluorescence, at 10 µM; active compounds read high
[2] = tested on: transient receptor potential cation channel C4 beta (TRPC4), mouse; test: activators of mouse TRPC4 channel, confirmation, cell-based, second round, Fluo4, HEK293 TRPC4beta/mu-opioid, 1 µM (AID 2461;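 active means primary screen active and over 50% activation in each of two duplicate runs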); conditions: Fluo4 calcium fluorescence, at 1 µM; active compounds read high
[3] = tested on: TRPC4 (transient receptor potential cation channel C4 beta), mouse; test: positive allosteric modulators of mouse TRPC4, confirmation, cell-based, second round, Fluo-4, HEK293 TRPC4beta/mu-opioid, 1 µM (AID 2554;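 active means primary screen hit whose fluorescence ratio, in both repeats, exceeds the weak agonist control mean by 3 SD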); conditions: DAMGO EC20, Fluo-4 calcium flux, at 1 µM; active compounds read high
[4] = tested on: TRPC4 beta (transient receptor potential cation channel C4), mouse; test: positive allosteric modulators of mouse TRPC4, confirmation, cell-based, Fluo-4, HEK293 TRPC4beta/mu-opioid (AID 2555;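 active means primary screen hit whose calcium fluorescence ratio, in both repeats, exceeds the weak agonist control mean by 3 SD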); conditions: DAMGO EC20, Fluo-4 calcium flux, at 10 µM; active compounds read high
[5] = target: Short transient receptor potential channel 4 (Mus musculus) (UniProt Q9QUQ5); test: inhibitors of mouse TRPC4 channel, confirmation, cell-based, Fluo4, HEK293 TRPC4beta/mu-opioid (AID 2636;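 active means calcium signal cut by more than 3 SD below the full-agonist control yet still positive, in both repeats and the earlier primary screen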); conditions: DAMGO, Fluo4 calcium flux, at 10 µM; active compounds read high
[6] = target: Short transient receptor potential channel 4 (Mus musculus) (UniProt Q9QUQ5); test: inhibitors of mouse TRPC4 channel, confirmation, cell-based, second round, Fluo4, HEK293 TRPC4beta/mu-opioid, 1 µM (AID 2637); conditions: Fluo4 calcium flux, DAMGO, at 1 µM; active compounds read high
[7] = target: Short transient receptor potential channel 4 (Mus musculus) (UniProt Q9QUQ5); test: mouse TRPC4 channel activators, dose response, cell-based, HEK293 TRPC4/mu-opioid, Fluo-4 calcium (AID 434937;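 active means primary screen activator hit with a dose response curve and TRPC4 channel activation at any tested dose; inactive means no activation, no dose response, or not a primary hit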)
[8] = target: Short transient receptor potential channel 4 (Mus musculus) (UniProt Q9QUQ5); test: TRPC4 positive allosteric modulators, dose response, cell-based, HEK293 TRPC4/mu-opioid, Fluo-4 calcium, EC20 DAMGO (AID 434941;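 active means earlier screen potentiator hit that boosts the TRPC4 ion channel at some dose, with a dose response; inactive means no potentiation, no dose response, or not a prior hit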;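 further: calcium entry triggered by an EC20 dose of DAMGO at the co-expressed mu-opioid receptor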)
[9] = target: Short transient receptor potential channel 4 (Mus musculus) (UniProt Q9QUQ5); test: mouse TRPC4 channel inhibitors, dose response, cell-based, HEK293 TRPC4/mu-opioid, Fluo-4 calcium (AID 434942;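 active means primary screen inhibitor hit that blocks the TRPC4 channel at some tested dose, yielding a dose curve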)
[10] = target: Short transient receptor potential channel 6 (Mus musculus) (UniProt Q61143); test: inhibition of mouse TRPC6 channel, confirmation, selectivity assay for TRPC4 inhibitor project, cell-based, HEK293, membrane potential dye, duplicate (AID 434948;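 active means active in primary screen and both duplicates, each dropping signal beyond three positive-control SD with fluorescence still positive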); conditions: HEK293 TRPC6, membrane potential dye fluorescence, at 10 µM, stimulated with maximal-effect acetylcholine; active compounds read high
[11] = target: Short transient receptor potential channel 6 (Mus musculus) (UniProt Q61143); test: activation of mouse TRPC6 channel, confirmation, selectivity assay for TRPC4 activator project, cell-based, HEK293, membrane potential dye, duplicate (AID 434950;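 active means membrane potential signal rise above negative control mean plus 3 SD in both duplicates, also active in the earlier TRPC4 screen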;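 on activation: 0% = buffer only wells and 100% = acetylcholine maximal-effect wells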); conditions: HEK293 TRPC6, membrane potential fluorescence, at 10 µM; active compounds read high
[12] = target: Short transient receptor potential channel 6 (Mus musculus) (UniProt Q61143); test: TRPC6 potentiation by TRPC4 potentiator hits, confirmation, selectivity assay for TRPC4 potentiator project, HEK293 cells, membrane potential dye, duplicate (AID 434952;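 active means compound raising the membrane signal above positive-control mean plus 3 SD in both repeats, and a primary screen hit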); conditions: HEK293 TRPC6, membrane potential dye fluorescence, at 10 µM, maximal acetylcholine added after compound; active compounds read high
[13] = target: Short transient receptor potential channel 4 (Mus musculus) (UniProt Q9QUQ5); test: calcium flux activators in TRPC4/5HT1a cells, counter-screen for TRPC4 activator project, cell-based, second counter screen, HEK293 TRPC4/5HT1a, Fluo-4 (AID 434977;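 active means calcium signal rise above buffer-control mean plus 5 SD in both duplicates, and also a hit in the primary screen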); conditions: Fluo-4 calcium flux, at 10 µM; active compounds read high
[14] = calcium flux inhibitors in TRPC4/5HT1a cells, confirmation, counter-screen for TRPC4 inhibitor project, cell-based, second counter screen, HEK293 TRPC4/5HT1a, Fluo-4 (AID 434978;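 active means primary screen active whose calcium signal fell more than 3 SD beyond the full-serotonin control mean in both duplicate plates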;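 further: serotonin given first at submaximal then at maximal dose after compound preincubation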); conditions: Fluo-4 calcium flux, at 10 µM, serotonin added to trigger calcium flux; active compounds read high
[15] = tested on: TRPC4 (mouse), co-expressed with 5HT1a in HEK293; test: calcium flux potentiators in TRPC4/5HT1a cells, confirmation, counter-screen for TRPC4 potentiator project, cell-based, second counter screen, HEK293 TRPC4/5HT1a, Fluo-4 (AID 434979;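 active means signal rise over 3 SD above mean of control wells given weak agonist, in both repeats and first screen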); conditions: Fluo-4 calcium flux, at 10 µM, serotonin added at its EC20 dose; active compounds read high
[16] = calcium flux activation in mu-opioid HEK293 cells, confirmation, counter-screen for TRPC4 activator project, cell-based, HEK293 mu-opioid receptor line (AID 449723;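 active means hit in primary screen, with calcium signal over 5 SD above buffer well mean in both duplicates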;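 further: counter screen cells carry the mu-opioid receptor alone and lack TRPC4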); conditions: Fluo-4 calcium fluorescence, at 10 µM; active compounds read high
[17] = calcium flux enhancement in mu-opioid HEK293 cells, confirmation, counter-screen for TRPC4 allosteric potentiator project, cell-based, HEK293 mu-opioid receptor line (AID 449724;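 active means calcium signal rise more than 3 SD above the low-dose agonist control mean, in both duplicate plates and the primary screen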); conditions: Fluo-4 calcium flux, at 10 µM, compound added before EC20 DAMGO stimulus; active compounds read high

Chain of Short transient receptor potential channel 4 (Mus musculus) (Q9QUQ5 whole entry, looked up): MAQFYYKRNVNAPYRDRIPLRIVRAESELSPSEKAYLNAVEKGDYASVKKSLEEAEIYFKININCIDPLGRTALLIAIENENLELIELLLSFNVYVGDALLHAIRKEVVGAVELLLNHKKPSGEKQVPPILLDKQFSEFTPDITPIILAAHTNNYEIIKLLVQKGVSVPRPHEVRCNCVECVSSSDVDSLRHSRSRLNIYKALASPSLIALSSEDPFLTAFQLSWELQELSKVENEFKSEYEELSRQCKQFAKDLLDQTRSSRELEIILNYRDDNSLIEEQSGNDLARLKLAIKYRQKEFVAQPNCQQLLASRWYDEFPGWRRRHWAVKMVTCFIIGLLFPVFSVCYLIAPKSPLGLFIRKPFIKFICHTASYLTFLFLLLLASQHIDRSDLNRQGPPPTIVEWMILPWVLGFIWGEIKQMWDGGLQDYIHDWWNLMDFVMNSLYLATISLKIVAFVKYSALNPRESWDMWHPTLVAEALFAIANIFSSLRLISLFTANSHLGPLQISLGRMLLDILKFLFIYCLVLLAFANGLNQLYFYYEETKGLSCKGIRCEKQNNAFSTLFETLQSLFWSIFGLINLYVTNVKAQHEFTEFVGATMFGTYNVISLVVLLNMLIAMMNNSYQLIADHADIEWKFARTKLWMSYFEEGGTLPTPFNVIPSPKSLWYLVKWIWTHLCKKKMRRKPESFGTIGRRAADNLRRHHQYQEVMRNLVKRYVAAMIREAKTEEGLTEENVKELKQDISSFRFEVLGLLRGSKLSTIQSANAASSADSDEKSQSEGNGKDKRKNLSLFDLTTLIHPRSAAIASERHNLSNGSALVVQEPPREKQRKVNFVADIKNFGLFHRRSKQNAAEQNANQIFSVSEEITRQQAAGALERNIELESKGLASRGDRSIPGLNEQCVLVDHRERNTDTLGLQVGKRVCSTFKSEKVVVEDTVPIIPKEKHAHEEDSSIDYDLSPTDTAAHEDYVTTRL
Chain of Short transient receptor potential channel 6 (Mus musculus) (Q61143 whole entry, looked up): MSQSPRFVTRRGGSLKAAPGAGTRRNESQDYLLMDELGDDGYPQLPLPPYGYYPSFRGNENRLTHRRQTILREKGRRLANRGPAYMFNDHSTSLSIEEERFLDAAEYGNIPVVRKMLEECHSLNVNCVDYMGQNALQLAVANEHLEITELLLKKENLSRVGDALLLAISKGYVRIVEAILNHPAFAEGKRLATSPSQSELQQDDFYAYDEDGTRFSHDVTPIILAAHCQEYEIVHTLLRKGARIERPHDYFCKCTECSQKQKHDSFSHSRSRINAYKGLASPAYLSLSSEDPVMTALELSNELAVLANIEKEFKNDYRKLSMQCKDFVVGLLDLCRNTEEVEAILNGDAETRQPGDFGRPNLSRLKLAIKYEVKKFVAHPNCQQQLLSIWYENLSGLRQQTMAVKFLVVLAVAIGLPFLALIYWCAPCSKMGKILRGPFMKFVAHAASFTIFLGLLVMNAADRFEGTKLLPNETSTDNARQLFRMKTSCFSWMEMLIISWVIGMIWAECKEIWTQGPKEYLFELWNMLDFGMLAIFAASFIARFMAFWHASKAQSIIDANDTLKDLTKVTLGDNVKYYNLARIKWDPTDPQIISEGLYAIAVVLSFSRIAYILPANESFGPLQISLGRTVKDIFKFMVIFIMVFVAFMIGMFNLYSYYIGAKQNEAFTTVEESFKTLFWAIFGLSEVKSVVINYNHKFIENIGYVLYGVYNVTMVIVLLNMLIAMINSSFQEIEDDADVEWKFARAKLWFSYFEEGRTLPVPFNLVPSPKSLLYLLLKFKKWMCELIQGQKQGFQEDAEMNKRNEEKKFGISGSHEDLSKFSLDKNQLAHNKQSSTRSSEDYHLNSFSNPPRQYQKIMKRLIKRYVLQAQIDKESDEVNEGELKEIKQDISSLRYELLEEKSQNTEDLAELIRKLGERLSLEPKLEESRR

COc1ccc(C(CNC(=O)C2CC2)N(C)C)cc1 (stereo not given)
inactive: outcome [1] | outcome [2] | outcome [3] | outcome [4] | outcome [5] | outcome [6] | outcome [7] | outcome [8] | outcome [9] | outcome [10] | outcome [11] | outcome [12] | outcome [13] | outcome [14] | outcome [15] | outcome [16] | outcome [17]

Cc1ccccc1-n1c(=O)c2c(n3cnnc13)-c1ccccc1CC21CCCCC1
inactive: outcome [1] | outcome [2] | outcome [3] | outcome [4] | outcome [5] | outcome [6] | outcome [7] | outcome [8] | outcome [9] | outcome [10] | outcome [11] | outcome [12] | outcome [13] | outcome [14] | outcome [16] | outcome [17]
active: potentiation [15] 10.5%

O=c1oc2ccccc2c(O)c1/C=C1\C=Nc2ccccc21
active: activation [11] 32.5%
inactive: outcome [1] | outcome [2] | outcome [3] | outcome [4] | outcome [5] | outcome [6] | outcome [7] | outcome [8] | outcome [9] | outcome [10] | outcome [12] | outcome [13] | outcome [14] | outcome [15] | outcome [16] | outcome [17]

CSc1ccccc1OC1CCN(Cc2ccccc2)CC1
inactive: outcome [1] | outcome [2] | outcome [3] | outcome [4] | outcome [5] | outcome [6] | outcome [7] | outcome [8] | outcome [9] | outcome [10] | outcome [11] | outcome [12] | outcome [13] | outcome [14] | outcome [15] | outcome [16] | outcome [17]

CCN1CCN(c2nc(C)c3c(n2)CC(C)CC3=O)CC1 (stereo not given)
inactive: outcome [1] | outcome [2] | outcome [3] | outcome [4] | outcome [5] | outcome [6] | outcome [7] | outcome [8] | outcome [9] | outcome [10] | outcome [11] | outcome [12] | outcome [13] | outcome [14] | outcome [16] | outcome [17]
active: potentiation [15] 8.12%

O=C(C1=C[C@H](c2ccc(C(F)(F)F)cc2)C[C@H](OCCCCO)O1)N1CCN(Cc2ccccc2)CC1
inactive: outcome [1] | outcome [2] | outcome [3] | outcome [4] | outcome [5] | outcome [6] | outcome [7] | outcome [8] | outcome [9] | outcome [10] | outcome [12] | outcome [13] | outcome [14] | outcome [15] | outcome [16] | outcome [17]
active: activation [11] 35%

CCCCN(C)C(=O)Cn1ncc2c3ccccc3n(CCC)c2c1=O
active: potentiation [4] 37% | potentiation [15] 42.7%
inactive: outcome [1] | outcome [2] | outcome [3] | outcome [5] | outcome [6] | outcome [7] | outcome [8] | outcome [9] | outcome [10] | outcome [11] | outcome [12] | outcome [13] | outcome [14] | outcome [16] | outcome [17]

Cc1cc(Cl)ccc1OC(C)C(=O)Nc1ccccc1N1CCOCC1 (stereo not given)
inactive: outcome [1] | outcome [2] | outcome [3] | outcome [5] | outcome [6] | outcome [7] | outcome [8] | outcome [9] | outcome [10] | outcome [11] | outcome [12] | outcome [13] | outcome [14] | outcome [15] | outcome [16]
active: potentiation [4] 25% | activation [17] 1140%

CCOc1ccc(CCNC(=O)c2ccc3c(=O)[nH]c4c(C(=O)NC(C)C)sc(=S)n4c3c2)cc1
inactive: outcome [1] | outcome [2] | outcome [5] | outcome [6] | outcome [7] | outcome [8] | outcome [9] | outcome [10] | outcome [11] | outcome [12] | outcome [13] | outcome [14] | outcome [16] | outcome [17]
active: potentiation [3] 9% | potentiation [4] 11% | potentiation [15] 7.91%

COc1ccc(-n2cc(CNCc3cccnc3)c(-c3cccc(F)c3)n2)cc1
inactive: outcome [2] | outcome [3] | outcome [4] | outcome [5] | outcome [6] | outcome [7] | outcome [8] | outcome [9] | outcome [10] | outcome [11] | outcome [12] | outcome [13] | outcome [14] | outcome [15] | outcome [16] | outcome [17]
active: activation [1] 84%

COc1ccc(CCNC(=O)C2CCN(C(=O)c3ccc(C(C)(C)C)cc3)CC2)cc1
inactive: outcome [1] | outcome [2] | outcome [3] | outcome [4] | outcome [5] | outcome [6] | outcome [7] | outcome [8] | outcome [9] | outcome [10] | outcome [11] | outcome [12] | outcome [13] | outcome [14] | outcome [15] | outcome [16] | outcome [17]

Cc1[nH]c2ccccc2c1C(=O)CN1C(=O)NC(C)(c2ccc(Cl)cc2Cl)C1=O (stereo not given)
inactive: outcome [1] | outcome [2] | outcome [3] | outcome [5] | outcome [6] | outcome [7] | outcome [8] | outcome [9] | outcome [10] | outcome [11] | outcome [12] | outcome [13] | outcome [14] | outcome [16] | outcome [17]
active: potentiation [4] 21% | potentiation [15] 37.7%

COc1cc(C2c3c(-c4ccccc4)n[nH]c3C(=O)N2c2ccccc2)ccc1O (stereo not given)
inactive: outcome [1] | outcome [2] | outcome [3] | outcome [5] | outcome [6] | outcome [7] | outcome [8] | outcome [9] | outcome [10] | outcome [11] | outcome [12] | outcome [13] | outcome [14] | outcome [16] | outcome [17]
active: potentiation [4] 16% | potentiation [15] 17%

CCOc1cc(/C=C(\C#N)C(=O)Nc2cccc(C(=O)O)c2)cc(Br)c1OC(=O)c1ccc(OC)cc1
inactive: outcome [1] | outcome [2] | outcome [3] | outcome [5] | outcome [6] | outcome [7] | outcome [8] | outcome [9] | outcome [10] | outcome [11] | outcome [12] | outcome [13] | outcome [14] | outcome [16] | outcome [17]
active: potentiation [4] 28% | potentiation [15] 16.7%

CC(C)Cc1nc(N2CCN(C(=O)C(C)C)CC2)c(C#N)c2c1CCC2
inactive: outcome [1] | outcome [2] | outcome [3] | outcome [5] | outcome [6] | outcome [7] | outcome [8] | outcome [9] | outcome [10] | outcome [11] | outcome [12] | outcome [13] | outcome [14] | outcome [15] | outcome [16] | outcome [17]
active: potentiation [4] 33%
